# Reference: PubChem BioAssay AID903 (National Center for Advancing Translational Sciences (NCATS), 2007)
# Screen size: about 55,000 compounds; about 340 (0.62%) were called active. A call without a number means that no potency is given here. Inconclusive results (about 3%) are left out. This is one part of a sample in which actives are shown more often than they occur. The call rests on the fitted dose curve; in most records, active means well fitted cell-killing curve with a large enough effect; inconclusive means small, poorly fitted or top-dose-only effect; inactive means no such curve, though single readings can be large or run the other way.
# Assay: qHTS Screen for Compounds that Selectively Target Cancer Cells with p53 Mutations: Cytotoxicity of p53 Null Cells at the Permissive Temperature; further: nearly all actives have a fitted effect of over 55% in size
# Conditions: H1299-neo p53 null cells, ATP luminescence, 24 h, 32C; series mostly up to 46.1 µM
# Outline: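 H1299-neo, 600 cells/well; overnight 37C; cpd up to 46 uM, 24 h at 32C; ATPlite luminescence after 20 min RT; normalized to DMSO (0%) and tamoxifen 100 uM (100% kill); Hill-fit AC50.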
# Potency means the concentration at half of the fitted maximal effect.
row,SMILES,Potency
1,CCOC(=O)c1c(C)[nH]c(C)c1S(=O)(=O)N1CCC(C(=O)Nc2ccc(C)c(Cl)c2)CC1,inactive
2,Cc1ccc2nc3c(cc(C(=O)NC4CCCCC4)c(=N)n3C(C)C)c(=O)n2c1,inactive
3,COc1cccc(C(c2c(O)cc(C)n(Cc3ccco3)c2=O)N2CCN(c3ccccc3)CC2)c1 (centres undefined),inactive
4,CCOc1ccc(NC(=O)CCc2c(C)nn(-c3ccc(N4CCCC4)nn3)c2C)cc1,inactive
5,Cc1ccc(CSc2nc3ccsc3c(=O)n2CCC(C)C)cc1,inactive
6,Cc1ccccc1-n1c(C)cc(/C=C2\NC(=O)NC2=O)c1C,11.2 µM (active)
7,Cc1c(NC(=O)Cc2ccccc2)cccc1-c1nc2cccnc2s1,inactive
8,CCOC(=O)C1=C(c2ccccc2)Nc2ncnn2C1c1ccc(Cl)cc1 (centres undefined),inactive
9,O=c1c2cccnc2n(Cc2cccc(F)c2)c(=O)n1Cc1ccccc1Cl,inactive
10,Cn1c(=NC(=O)c2ccc3c(c2)OCCO3)sc2cc(S(C)(=O)=O)ccc21,inactive
11,CC(C)Cn1c(C2CC(=O)N(c3ccccc3Cl)C2)nc2ccccc21 (centres undefined),inactive
12,Cc1nn(-c2nc(-c3ccccc3)cc(C(F)(F)F)n2)c(C)c1Cl,inactive
13,CCOc1ccccc1CNC(=O)Nc1cn(CC(C)C)c(=O)c2ccccc12,inactive
14,COc1ccc(OC)c2sc(N3CCN(C(=O)C4COc5ccccc5O4)CC3)nc12 (centres undefined),inactive
15,COc1ccc(C(=O)Nc2onc3c2CCCC3)cc1,7.94 µM (active)
16,Brc1ccc(-c2noc(-c3ccccc3)n2)o1,inactive
17,Cc1ccccc1NC(=O)CN1C(=O)C(C)(C)c2ccccc21,inactive
18,CCOC(=O)c1cc2c(=O)n3ccccc3nc2n(CCCOC)c1=NC(=O)C(C)Oc1ccccc1 (centres undefined),inactive
19,O=C(CSc1nc2ccccc2[nH]1)Nc1nc(-c2ccccc2)c(-c2ccccc2)o1,inactive
20,Cc1cc(-c2ccc(C)c(S(=O)(=O)N3c4ccccc4CC3C)c2)on1 (centres undefined),inactive
21,CCOc1ccc(NC(=O)c2cnn(-c3ccccc3)c2-n2cccc2)cc1,inactive
22,C/C(CC(=O)Nc1ccc(Cl)cc1)=N\NC(=O)C(=O)NCCO,inactive

row,SMILES,Potency
1,COc1ccc(-c2cc(C(=O)Nc3sc4c(c3C(N)=O)CCCC4)no2)cc1,inactive
2,COc1ccccc1Nc1c2c(nc3ccc(NC(=O)/C=C/c4cc(OC)c(OC)c(OC)c4)cc13)CCCC2,15.8 µM (active)
3,CCOc1ccc(NC(=O)CN2CCN(CC(=O)Nc3ccc(OC)cc3)CC2)cc1,inactive
4,C/C=C/c1ccc(OCCOc2ccc(C=O)cc2OC)c(OC)c1,inactive
5,CCc1ccc(CNC(=O)C2CCN(c3nn4cc(-c5ccc(F)cc5)nc4s3)CC2)cc1,inactive
6,COc1cccc(C2C(C(=O)Nc3ccc(C)cc3C)=C(C)Nc3c(C(=O)Nc4ccccc4)cnn32)c1 (centres undefined),inactive
7,CN(CC(=O)Nc1cccc(C(F)(F)F)c1)S(=O)(=O)c1cccs1,inactive
8,COC(=O)CSc1ccc2nnc(CCNS(=O)(=O)c3ccc(C)cc3)n2n1,inactive
9,COc1ccc2cc(-c3nc(Cl)c4c5c(sc4n3)CC(C)CC5)c(=O)oc2c1 (centres undefined),inactive
10,CCn1c(O)c(N=NC(=O)c2cccc(S(=O)(=O)N3CCCCC3)c2)c2ccccc21,inactive
11,CCCCn1c(=O)c2oc3ccccc3c2n(CC(=O)Nc2ccccc2OC)c1=O,inactive
12,CCC(=O)N1CCc2cc(S(=O)(=O)CCC(=O)N3CCN(c4ccccc4F)CC3)ccc21,inactive
13,CCC(=O)Nc1ccc(C)cc1-c1nc2ccccc2n(Cc2ccccc2)c1=O,inactive
14,CCCCC1N2CC3([N+](=O)[O-])CN1CC([N+](=O)[O-])(C2)C3(C)C (centres undefined),inactive
15,O=C(CSc1nc2nccnc2c(=O)n1CCc1c[nH]c2ccccc12)Nc1ccccc1F,inactive
16,CCN(CC)S(=O)(=O)c1nnc(NC(=O)COc2ccccc2Cl)s1,inactive
17,CCOc1ccc(C(=O)Nc2ccc3nc4c(c(Nc5ccccc5OC)c3c2)CCCC4)cc1,inactive
18,O=C(COc1nc2ccccc2nc1N1CCOCC1)NCC(F)(F)F,inactive
19,CCOC(=O)CN1C(C(=O)c2ccccc2)=C(OC(=O)C(C)(C)C)c2ccccc2S1(=O)=O,inactive
20,Cc1ccc(C)c(N2CCN(C(=O)C3CCC(CNS(=O)(=O)c4cccs4)CC3)CC2)c1 (centres undefined),inactive
21,COc1ccccc1N1CCN(c2ccc(=O)n(CC(=O)NCc3ccc(OC(C)C)cc3)n2)CC1,inactive
22,O=C(NCC(c1ccc(Cl)cc1)N1CCOCC1)c1ccccc1F (centres undefined),inactive

row,SMILES,Potency
1,O=C(NCc1ccccc1)C(=O)NCC(c1ccco1)S(=O)(=O)c1ccc(Cl)cc1 (centres undefined),inactive
2,Cc1nn2c(=O)cc(COC(=O)c3ccccc3NC(=O)COc3ccccc3C)nc2s1,inactive
3,COc1ccc(C(=O)COC(=O)CCCC(=O)Nc2cc(C(F)(F)F)ccc2Cl)cc1,inactive
4,CN(C)CCCO/N=C(\c1ccccc1)c1ccncc1,inactive
5,CCOc1ccc(NC(=O)c2ncoc2-c2ccco2)cc1,12.6 µM (active)
6,Cc1cc2c(cc3c(SCc4nc(-c5ccccc5)oc4C)nnc(C)n32)o1,inactive
7,Cn1nnc2c(N3CCN(c4ccccc4)CC3)ncnc21,inactive
8,O=C(CSc1nccn1Cc1ccc(Cl)cc1)NCc1ccccc1,inactive
9,COc1cc(C(=O)Nc2ccc(OCc3cc(=O)n4cc(C)sc4n3)cc2)cc(OC)c1OC,inactive
10,CCCCCn1c(CCNC(=O)c2ccc(F)cc2)nc2ccccc21,inactive
11,O=C(CCC(=O)N1CC2CCCN2c2ccccc21)NCc1ccccc1Cl (centres undefined),inactive
12,CC1CCc2noc(NC(=O)c3ccc([N+](=O)[O-])cc3)c2C1 (centres undefined),inactive
13,Cc1ccc(Cl)cc1NC(=O)CCC(=O)N1CC(C)Sc2ccccc21 (centres undefined),inactive
14,COc1ccc(N2CCN(c3nc(-c4ccccc4F)nc4ccccc34)CC2)cc1,inactive
15,O=C(Cn1cnc2c(oc3ccccc32)c1=O)Nc1ccc(OC(F)(F)F)cc1,inactive
16,O=S(=O)(c1ccc(Br)cc1)c1nnn2c1nc(NC1CCCCCC1)c1sccc12,inactive
17,CC(C)C(OC(=O)c1cccs1)C(=O)NC1CCCCC1 (centres undefined),inactive
18,O=C(Nc1nc2c(s1)CCCC2)c1ccccc1F,6.31 µM (active)
19,CCCOc1ccc(-c2cccc(NS(=O)(=O)c3ccccc3)c2)nn1,inactive
20,COc1ccc(NC(=O)CSc2nc3ncccc3[nH]2)c(OC)c1,inactive
